# Assay outcomes: PubChem BioAssay, National Center for Advancing Translational Sciences (NCATS)
# This is a sample that favours compounds with a hit; in the whole collection about 10% have one here.
# BAZ2B inh: BAZ2B (human) inhibition; 360,000 tested, 4.4% active; AlphaScreen BAZ2B-H3K14Ac peptide displacement; Potency, µM (series often up to 114 µM), usual class: inhibitors; Q9UIF8; note: nearly all actives have a fitted effect of over 60% in size
# Target sequence (Q9UIF8 whole entry, looked up): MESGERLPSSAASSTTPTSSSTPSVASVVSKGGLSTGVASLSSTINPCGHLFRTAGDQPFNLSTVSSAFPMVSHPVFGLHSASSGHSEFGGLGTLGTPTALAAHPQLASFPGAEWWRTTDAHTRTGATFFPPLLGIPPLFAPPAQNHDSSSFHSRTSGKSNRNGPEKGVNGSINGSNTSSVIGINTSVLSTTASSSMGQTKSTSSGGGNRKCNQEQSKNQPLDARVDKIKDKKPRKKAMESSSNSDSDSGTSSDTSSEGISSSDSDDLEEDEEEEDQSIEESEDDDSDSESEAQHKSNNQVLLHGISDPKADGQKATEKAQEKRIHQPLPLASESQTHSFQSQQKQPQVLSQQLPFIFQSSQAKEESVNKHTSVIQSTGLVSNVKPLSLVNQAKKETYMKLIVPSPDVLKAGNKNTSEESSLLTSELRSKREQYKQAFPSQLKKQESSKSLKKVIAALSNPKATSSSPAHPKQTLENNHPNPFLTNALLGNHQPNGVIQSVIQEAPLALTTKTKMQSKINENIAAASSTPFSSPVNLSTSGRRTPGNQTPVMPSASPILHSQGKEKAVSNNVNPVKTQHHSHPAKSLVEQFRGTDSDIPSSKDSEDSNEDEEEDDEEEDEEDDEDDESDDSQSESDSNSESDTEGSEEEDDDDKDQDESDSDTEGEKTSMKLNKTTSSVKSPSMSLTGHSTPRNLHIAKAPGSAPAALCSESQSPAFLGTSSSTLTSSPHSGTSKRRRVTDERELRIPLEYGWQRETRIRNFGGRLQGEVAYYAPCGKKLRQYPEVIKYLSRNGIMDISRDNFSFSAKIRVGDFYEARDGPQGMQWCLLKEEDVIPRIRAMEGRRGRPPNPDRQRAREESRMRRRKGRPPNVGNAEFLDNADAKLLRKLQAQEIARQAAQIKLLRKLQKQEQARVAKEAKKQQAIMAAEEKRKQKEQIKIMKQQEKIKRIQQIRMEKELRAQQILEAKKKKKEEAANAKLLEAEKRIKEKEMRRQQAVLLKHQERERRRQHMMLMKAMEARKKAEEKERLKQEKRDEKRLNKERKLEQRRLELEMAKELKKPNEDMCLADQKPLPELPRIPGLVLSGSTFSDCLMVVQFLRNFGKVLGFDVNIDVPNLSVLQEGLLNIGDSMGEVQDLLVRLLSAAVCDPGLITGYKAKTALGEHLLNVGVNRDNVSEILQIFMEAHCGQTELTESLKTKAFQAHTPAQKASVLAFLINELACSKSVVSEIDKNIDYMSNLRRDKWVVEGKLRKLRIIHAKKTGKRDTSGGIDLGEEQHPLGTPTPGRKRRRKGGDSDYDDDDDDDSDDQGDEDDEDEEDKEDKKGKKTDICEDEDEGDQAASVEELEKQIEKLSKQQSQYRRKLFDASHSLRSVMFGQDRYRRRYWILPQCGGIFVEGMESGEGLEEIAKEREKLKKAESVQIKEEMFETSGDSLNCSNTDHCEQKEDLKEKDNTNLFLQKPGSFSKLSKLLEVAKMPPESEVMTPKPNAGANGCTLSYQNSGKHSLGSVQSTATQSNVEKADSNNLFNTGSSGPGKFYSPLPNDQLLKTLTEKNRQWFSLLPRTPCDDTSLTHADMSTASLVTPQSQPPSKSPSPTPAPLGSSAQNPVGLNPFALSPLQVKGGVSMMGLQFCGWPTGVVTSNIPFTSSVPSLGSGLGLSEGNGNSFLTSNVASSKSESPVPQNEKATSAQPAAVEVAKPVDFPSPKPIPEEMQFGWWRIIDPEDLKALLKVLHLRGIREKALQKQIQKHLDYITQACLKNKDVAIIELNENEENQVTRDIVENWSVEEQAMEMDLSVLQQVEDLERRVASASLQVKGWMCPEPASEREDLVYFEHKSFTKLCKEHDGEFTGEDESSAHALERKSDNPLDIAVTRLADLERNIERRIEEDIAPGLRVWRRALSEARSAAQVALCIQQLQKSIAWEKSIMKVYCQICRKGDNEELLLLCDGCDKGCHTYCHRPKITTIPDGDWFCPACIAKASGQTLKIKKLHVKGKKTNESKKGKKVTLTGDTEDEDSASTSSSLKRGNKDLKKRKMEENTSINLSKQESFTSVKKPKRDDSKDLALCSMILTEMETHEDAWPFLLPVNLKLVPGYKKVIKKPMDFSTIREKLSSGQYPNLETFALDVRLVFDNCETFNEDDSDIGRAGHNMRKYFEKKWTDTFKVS
#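 BAZ2B 50 nM plus b-H3(5-23)K14Ac 50 nM, PBS pH 7.4/0.01% Tween-20, 30 min RT; compound added (max 110 uM), 30 min RT; streptavidin donor/Ni-chelate acceptor beads 10 ug/mL final, 20 min dark; AlphaScreen read.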
# G9a block: inhibitors of human histone lysine methyltransferase G9a. G9a H3K9 monomethylation, AlphaScreen, 2 h. Potency, µM (top dose mostly 102 µM), usual class: inhibitors. 350,000 tested, 8.8% active. AID 504332; note: nearly all actives have a fitted effect of over 75% in size
#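 Chemiluminescent proximity detection of H3K9 monomethylation, read after 10 min bead incubation in the dark. Reaction: 20 nM G9a, 500 nM biotin-H3K9 peptide, 20 uM SAM cofactor, 2 h, room temperature, following 15 min enzyme-compound preincubation.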
# JMJD2A Tudor inh: inhibitors of human JMJD2A Tudor domain. AlphaScreen JMJD2A-Tudor / H3K4me3 peptide binding. AID 504339. 390,000 tested, 4.4% active. O75164. Potency, µM (series often up to 114 µM), most hits filed as inhibitors; note: nearly all actives have a fitted effect of over 50% in size
# Six1-Eya2 blk: inhibitors of human Six1/Eya2 interaction. Q15475+O00167. AlphaScreen GST-Six1/His-Eya2 binding, biochemical; stronger effect = lower value. activity change, % (test concentration not listed). 360,000 tested, 0.56% active. AID 651725; in the data active = activity change below about -65%; inconclusive = mostly about -30% to -63%
#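 Homogeneous AlphaScreen proximity assay pairing GST-Six1 with His-tagged Eya2 (added as 5X mix: 250 nM and 500 nM) in 50 mM Tris pH 8.0, 300 mM NaCl, 1 mM TCEP. Glutathione donor and nickel acceptor beads; 1 h, 37 °C, dark.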
# HP1b binding inh: HP1-beta chromodomain-methylated histone interaction inhibition; P83916; AlphaScreen HP1-beta / biotin-H3K9me3 peptide binding; Potency, µM (highest dose often 114 µM), most hits filed as inhibitors; 390,000 tested, 0.56% active; note: nearly all actives have a fitted effect of over 70% in size
#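 AlphaScreen: HP1-beta (50 nM) preformed 30 min with biotin-H3(1-18)K9me3 peptide (50 nM) in PBS pH 7.4, 0.01% Tween-20. Compound added for 30 min at RT, then streptavidin donor/nickel chelate acceptor beads (10 ug/mL) for 30 min.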
# CtBP-E1A blk: CtBP/E1A binding inhibition; 340,000 tested, 0.49% active; activity change, % (concentration not given with the values); AlphaScreen GST-E1A/His-CtBP binding, 1536-well; stronger effect = lower value; AID 651724; in the data active = activity change below about -65%; inconclusive = mostly about -30% to -63%
#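 AlphaScreen with 125 nM GST-E1A and 125 nM His-CtBP (5X stocks) in Tris pH 8.0, 300 mM NaCl, BSA, Tween 20, TCEP. Compounds preincubated 2 h at 37 deg C, then glutathione donor/nickel acceptor beads added for 1 h at 37 deg C in dark.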
# A number is an active result; - = inactive; ? = inconclusive; . = no result shown; [ ] = remark or other dose. Unless noted, calls come from the whole dose curve; as a rule, active = well fitted inhibition curve with a large enough effect; inconclusive = small, poorly fitted or top-dose-only effect; inactive = no such curve, though single readings can be large or run the other way.
SMILES,BAZ2B inh,G9a block,JMJD2A Tudor inh,Six1-Eya2 blk,HP1b binding inh,CtBP-E1A blk
CCCCn1c(=O)n(CC(=O)Nc2ccc(C)c(Cl)c2)c(=O)c2c1ncn2Cc1ccco1,-,25µM,-,-,-,-
Cc1ccc2[nH]c(-c3ccccc3)cc(=O)c2c1,-,-,-,-,-,.
Cn1c(N)c(C(=O)COC(=O)CSc2ccc3ccccc3c2)c(=O)n(C)c1=O,-,-,-,-,-,-
CCOc1ccccc1NC(=O)Cn1c(=O)n(-c2ccc(Cl)cc2)c(=O)c2oc3ccccc3c21,-,-,-,.,-,.
CC(/C=C/c1ccco1)=N\NC(=O)CNc1ccc2ccccc2c1,35µM,5.6µM,?,-,-,.
Cc1cc(N2CCN(c3ccccc3)CC2)n2cc(-c3ccccc3)nc2n1,45µM,-[12.7 µM],?,-,-,-
CC(C)COc1ccc(C(=O)N2CCCCC2CCN2CCOCC2)cc1 (stereo not drawn),-,-,-,.,-,.
COCC(=O)N1CCC2(CCCN(c3ncccn3)C2)CC1,.,-[12.7 µM],.,.,.,.
CC(=O)Nc1ccc2c(c1)Cc1cc(N3C(=O)C=CC3=O)ccc1-2,.,.,7.1µM,-,?,-
COc1ccc(C(=O)NC(=S)Nc2cc(C)ccn2)cc1[N+](=O)[O-],-,2.8µM,-,-,-,-
CCOC(=O)N1CC=C2C(C#N)=C(N)C(C#N)(C#N)[C@H](c3ccccc3OCC)[C@H]2C1,-,-[12.7 µM],-,-,-,-
CC(=O)C1=C(O)C(=O)N(CCc2ccccc2)C1c1ccccc1[N+](=O)[O-] (stereo not drawn),-,-,-,-,-,-
CCCOC(=O)CC1C(=O)NCCN1C(=O)OC(C)(C)C (stereo not drawn),-,-,-,-,-,-
NC(=O)N/N=C/c1ccc(-c2ccc(S(=O)(=O)Nc3ncccn3)cc2)o1,-,11µM,-,-,-,-
Cc1cccc(-n2c(C)n[nH]c2=S)c1,?,?,10µM,-,-,-
CCn1c(O)c(N=NC(=O)CNc2ccc(C)cc2)c2ccccc21,31.6µM,?,56.2µM,-,?,-
Cc1cccc(Nc2nc(N)c([N+](=O)[O-])c(N3CCCC(C)C3)n2)c1 (stereo not drawn),40µM,40µM,40µM,-,-,-
COc1ccc(C2(C)NC(=O)N(CC3CCCCC3)C2=O)cc1 (stereo not drawn),-,?,-,-,-,-
COc1ccc(CN(C)Cc2cc(=O)oc3cc(C)c(C(C)C)cc23)cc1OC,-,89.1µM,-,-,-,-
COc1ccc(NC(=O)C2(C)Cc3c(-c4ccc(NC(C)=O)cc4)ccnc3O2)cc1OC (stereo not drawn),.,.,.,-,.,-
CC(C)OC(=O)c1cc(NC(=O)C2C3C=CC(O3)C2C(=O)O)cc(C(=O)OC(C)C)c1 (stereo not drawn),?,50.1µM,?,-,-,-
COc1cccc(/C=N/NC(=O)C(=O)NCc2ccco2)c1OC,-,-,-,-,-,-
COc1ccc(C(=O)Cc2cc(OC)c(OC)cc2[N+](=O)[O-])c(OC)c1,-,-,-,-,-,-
COc1ccc(-c2[nH]c(-c3ccc(SC)cc3)nc2SCC(=O)Nc2nccs2)cc1,-,-,-,-,-,-
C=CCN(C(=O)CCc1ccccc1OC)c1nc(-c2ccc(S(C)(=O)=O)cc2)cs1,-,-,-,-,-,-
SMILES,BAZ2B inh,G9a block,JMJD2A Tudor inh,Six1-Eya2 blk,HP1b binding inh,CtBP-E1A blk
O=S(=O)(Nc1cc2nc3ccccc3nc2n1Cc1ccccc1)c1ccc(Cl)cc1,-,-,-,-,-,-
Cc1c(C(=O)N2CCC(C)CC2)c(S(=O)(=O)Nc2cccc(C(F)(F)F)c2)c(C)n1C,-,-[12.7 µM],-,.,-,.
CCc1cccc(NC(=O)Cn2c(=O)n(CCCCCC(=O)NCc3ccc(F)cc3)c(=O)c3sccc32)c1,-,-,-,.,-,.
C=CC[n+]1c(C)csc1Nc1ccc(C(=O)O)cc1,?,?,-,-,-,.
Cc1cc2c(s1)c1cnn(Cc3c(F)ccc(C)c3Cl)c(=O)c1n2C,.,.,-,.,.,.
O=C(CCC(=O)NCCO)NCCO,-,-,-,-,-,-
Cc1nn(Cc2ccccc2)c2c1C(c1cccnc1)C(C#N)=C(N)O2 (stereo not drawn),-,50.1µM,-,-,-,-
O=C(c1cccc(F)c1)N1CCC2(CCN(Cc3ccccc3)CC2)CC1,.,-[12.7 µM],.,.,.,.
Cn1c(=O)c(C(=O)COC(=O)c2cc(-c3ccccc3)nc3ccccc23)c(N)n(Cc2ccccc2)c1=O,?,79µM,.,.,.,.
COc1ccc(Cl)cc1-c1nc(SCC(=O)NCC2CCCO2)n[nH]1 (stereo not drawn),-,-[12.7 µM],-,-,-,-
c1ccc(N2CCN(c3cccc(-c4cc5ccccc5s4)n3)CC2)nc1,.,.,.,-,.,-
CC/C(=N\Nc1nncc2ccccc12)c1ccc(F)cc1,-,40µM,-,-,-,-
Cc1cc(C(=O)COC(=O)c2ccc(O)cc2)c(C)n1Cc1ccco1,50µM,?,?,-,?,-
O=C(Nc1ccc(Cl)cc1)C(Cl)C(=O)c1ccccc1 (stereo not drawn),-,11µM,-,-,-,-
COc1ccc(C(=O)N/N=C/c2c(C)[nH]c(=O)[nH]c2=O)cc1,-,-,?,?,-,-86
COc1ccc(C)cc1NCc1nnc2n1CCCCC2,-,?,-,.,-,.
CCOC(=O)c1cccc(NS(=O)(=O)c2ccc(-c3coc(C)n3)cc2)c1,-,-,-,.,-,.
C#CCOCCOCCOCCNc1nc(N2CCN(C(=O)[C@H](CCC(=O)O)n3cc(C(N)Cc4ccc(O)cc4)nn3)CC2)nc(N2CCN(C(=O)[C@H](CCCCN)n3cc(C(N)[C@H](C)CC)nn3)CC2)n1 (stereo partly drawn),79µM,-[12.7 µM],.,.,.,.
CCOC(=O)Nc1ccc2c(c1)N(C(=O)CN(CC)CC)c1ccccc1CC2,-,.,-,-,-,-
Cn1c(=O)c2[nH]c(C(O)c3ccc(Cl)cc3)nc2n(C)c1=O (stereo not drawn),.,.,?,-,-,-
Cc1ccc2c(C)c(C(=O)N3CCN(Cc4ccc5c(c4)OCO5)CC3)oc2c1C,?,50.1µM,-,-,-,-
CCOc1ccc(/C=N/NC(=O)C(O)c2ccccc2)c(O)c1 (stereo not drawn),-,.,-,?,-,-85
CCn1c(SCC(=O)N/N=C\c2ccccc2OCC(=O)O)nnc1-c1ccc(Cl)cc1,-,?,-,-,-,-
COc1ccc(C2=C(C(C)=O)Sc3nnc(-c4ccc(C)cc4)n3N2C(C)=O)cc1OC,-,-,-,.,-,.
CC(=O)c1c(C)oc2c1cc(O)c1ccccc12,-,-,-,-,-,-
SMILES,BAZ2B inh,G9a block,JMJD2A Tudor inh,Six1-Eya2 blk,HP1b binding inh,CtBP-E1A blk
COc1ccccc1CCNC(=O)CSc1ccc(-c2ccco2)nn1,50µM,28µM,-,-,-,-
CC1(C)OC(c2ccccc2)=C/C(=C\C=N\NC(=O)c2ccncc2)O1,71µM,-[12.7 µM],-,-,-,-
COc1ccccc1CN(C)CC(=O)Nc1cccc2ccccc12,-,50.1µM,-,-,-,-
CC1C2CCC3C4CC=C5CC(N(C)C)CC[C@@]5(C)C4CC[C@@]32CN1C (stereo partly drawn),.,-[12.7 µM],.,.,.,.
CCCCCCOC(=O)c1cccnc1,.,-,.,.,.,.
Cn1cnc2nc(NCCO)nc(NCc3ccccc3)c21,.,-,.,.,.,.
COC(=O)c1ccc(N2CC3CNC(=O)C2(C(=O)OC)N3C)cc1 (stereo not drawn),.,.,-,-,-,-
COc1cc(OC)c(NC(=O)c2ccc3nc(C(C)C)oc3c2)cc1Cl,-,-,-,.,-,.
